Among all 39,000 compounds or so, about 1,500 (3.8%) were called active. Many of the other results were omitted from the sample, so actives are more common in it than they were.
tested on: HSkMC (human skeletal muscle cells); assay: cytotoxicity call (relative viability < 0.9); settings: 10 µM

SMILES	cytotoxicity call
Cc1ccc(S(=O)(=O)Nc2ccc3c(c2)C(=O)N([C@H](C)CO)C[C@@H](C)[C@@H](CN(C)S(C)(=O)=O)O3)cc1	inactive
COc1c(-c2coc3cc4c(cc3c2=O)CC(O)C(C)(C)O4)ccc2c1C=CC(C)(C)O2 (configuration not stated)	active
C[C@H]1CCCCO[C@H](CN(C)Cc2ccc(C(F)(F)F)cc2)[C@@H](C)CN([C@@H](C)CO)C(=O)c2cc(NC(=O)Nc3ccc(C(F)(F)F)cc3)ccc2O1	inactive
O=C1CNC(=O)N1C1CCNCC1	inactive
Cc1cc(C(=O)Nc2cccc3c2O[C@@H](CN(C)S(C)(=O)=O)[C@@H](C)CN([C@@H](C)CO)C3=O)n(C)n1	inactive
C[C@H]1CCCCO[C@@H](CN(C)Cc2ccc(C(F)(F)F)cc2)[C@@H](C)CN([C@@H](C)CO)C(=O)c2cc(NC(=O)Nc3ccc(C(F)(F)F)cc3)ccc2O1	active
C[C@@H]1CN([C@@H](C)CO)C(=O)c2cc(NC(=O)Nc3ccc(C(F)(F)F)cc3)ccc2O[C@@H](C)CCCCO[C@@H]1CN(C)Cc1ccc(C(F)(F)F)cc1	inactive
C[C@@H]1CCCCO[C@@H](CN(C)C(=O)c2ccccc2)[C@H](C)CN([C@H](C)CO)C(=O)c2cc(NC(=O)Nc3cccc4ccccc34)ccc2O1	inactive
COc1ccc(CN(C)C[C@@H]2OCCCC[C@@H](C)Oc3ccc(NS(=O)(=O)c4ccc(OC)cc4)cc3C(=O)N([C@@H](C)CO)C[C@H]2C)cc1	inactive
N[C@@H](C(=O)N[C@@H]1C(=O)N2C(C(=O)O)=C(Cl)CS[C@H]12)c1ccccc1	inactive
C[C@@H]1CN([C@@H](C)CO)C(=O)c2cc(NC(=O)Cc3cn(C)c4ccccc34)ccc2O[C@H]1CN(C)C(=O)Nc1cccc2ccccc12	inactive
C[C@H](CO)N1C[C@H](C)[C@H](CN(C)CC2CCCCC2)OCCCC[C@H](C)Oc2ccc(NC(=O)Nc3ccccc3)cc2C1=O	active
Cc1cccnc1[C@@H](NC(=O)C1CCN(CCOc2ccc(Cl)cc2Cl)CC1)c1ccc(F)cc1	inactive
Cc1ccccc1S(=O)(=O)N1C[C@H](O)COC[C@@H]2O[C@@H](CC(=O)N3CCN(C)CC3)CC[C@H]21	inactive
O=C(C[C@H]1CC[C@H]2[C@@H](COC[C@@H](O)CN2Cc2cc(F)ccc2F)O1)N[C@H]1CCN(Cc2ccccc2)C1	inactive
COCC(=O)N1CC[C@]2(CC1)CN(Cc1cccc(c1)OC)[C@H](CO)c1c2c2ccc(cc2n1C)OC	inactive

SMILES	cytotoxicity call
C[C@H](CO)N1C[C@H](C)[C@@H](CN(C)C(=O)C2CCCCC2)Oc2cc(-c3cncnc3)ccc2S1(=O)=O	inactive
COc1ccc(C#Cc2ccc([C@H]3[C@@H](CO)N4CCCCN(S(=O)(=O)c5cn(C)cn5)C[C@@H]34)cc2)cc1	inactive
Cc1noc(C)c1S(=O)(=O)N(C)C[C@@H]1Oc2ccc(NC(=O)Cc3cn(C)c4ccccc34)cc2CC(=O)N([C@@H](C)CO)C[C@H]1C	inactive
CC(C)C[C@@H]1NC(=O)[C@@H](C(C)C)NC(=O)[C@@H]2CCCN2C(=O)[C@@H](CC(=O)O)NC(=O)[C@@H](Cc2c[nH]c3ccccc23)NC1=O	inactive
COC(=O)c1cccnc1	inactive
C[C@H](CO)N1C[C@H](C)[C@H](CN(C)S(C)(=O)=O)Oc2ccc(NC(=O)Nc3ccc(F)cc3)cc2CC1=O	inactive
CC(C)N1CC[C@@H](CN(C)Cc2ccc(Cl)cc2)Oc2c(NC(=O)c3ccncc3)cccc2C1=O	inactive
C[C@@H]1CN([C@H](C)CO)C(=O)c2cc(NC(=O)Nc3ccc(C(F)(F)F)cc3)ccc2O[C@@H](C)CCCCO[C@H]1CN(C)Cc1ccccc1	active
C[C@@H]1CN([C@@H](C)CO)C(=O)Cc2cc(NS(=O)(=O)c3ccccc3)ccc2O[C@H]1CN(C)Cc1ccc(Oc2ccccc2)cc1	inactive
CNC[C@H]1OCCCC[C@@H](C)Oc2ccc(NC(=O)Nc3cccc4ccccc34)cc2C(=O)N([C@H](C)CO)C[C@@H]1C	inactive
C[C@H]1CN([C@@H](C)CO)S(=O)(=O)c2ccc(C#CC(C)(C)O)cc2O[C@H]1CN(C)C(=O)C1CCCCC1	inactive
C[C@@H]1CN([C@@H](C)CO)C(=O)c2cccc(NC(=O)Nc3ccccc3)c2O[C@H]1CN(C)Cc1ccc(Oc2ccccc2)cc1	inactive
Cc1cc(C(=O)Nc2cccc3c2O[C@H](CN(C)Cc2ccncc2)[C@H](C)CN([C@H](C)CO)C3=O)n(C)n1	inactive
C[C@@H]1CN([C@H](C)CO)C(=O)c2cc(NC(=O)Nc3cccc4ccccc34)ccc2O[C@@H]1CN(C)C(=O)Nc1cccc2ccccc12	active
Cc1noc(C)c1NC(=O)Nc1ccc2c(c1)C(=O)N([C@H](C)CO)C[C@@H](C)[C@@H](CN(C)Cc1ccccc1)OCCCC[C@@H](C)O2	inactive
C=CCC1C=C(C)CC(C)CC(OC)C2OC(O)(C(=O)C(=O)N3CCCCC3C(=O)OC(C(C)=CC3CCC(O)C(OC)C3)C(C)C(O)CC1=O)C(C)CC2OC (configuration not stated)	inactive
